# Results as given in PubChem BioAssay (EPA / NIEHS).
# Inconclusive results are not listed. Activity calls are given as the source filed them. The calls were made as follows: active = hit-call score of the fitted dose curve at least 0.9, where 1 is the maximum; inconclusive = response in the unintended direction; inactive = score below 0.9.
# Biological target: human CYP19A1, CYP19A1 (gene 1588) (UniProt P11511)
# Test: NVS_ADME_hCYP19A1: NovaScreen (NVS) CYP450-related Enzyme Activity (ADME) Assay for human CYP19A1 (AID 2283098);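 as to AC50: potency for inhibitors seen as loss of fluorescent enzyme signal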
# Method in brief: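 Primary testing was in duplicate at a single 10 uM concentration, with actives followed up in concentration-response series. Fluorescence read-out of recombinant enzyme activity at 0.5 h, cell-free. Acetonitrile was the negative-control baseline.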
# Sequence of human CYP19A1, CYP19A1 (gene 1588) (P11511 whole entry, looked up): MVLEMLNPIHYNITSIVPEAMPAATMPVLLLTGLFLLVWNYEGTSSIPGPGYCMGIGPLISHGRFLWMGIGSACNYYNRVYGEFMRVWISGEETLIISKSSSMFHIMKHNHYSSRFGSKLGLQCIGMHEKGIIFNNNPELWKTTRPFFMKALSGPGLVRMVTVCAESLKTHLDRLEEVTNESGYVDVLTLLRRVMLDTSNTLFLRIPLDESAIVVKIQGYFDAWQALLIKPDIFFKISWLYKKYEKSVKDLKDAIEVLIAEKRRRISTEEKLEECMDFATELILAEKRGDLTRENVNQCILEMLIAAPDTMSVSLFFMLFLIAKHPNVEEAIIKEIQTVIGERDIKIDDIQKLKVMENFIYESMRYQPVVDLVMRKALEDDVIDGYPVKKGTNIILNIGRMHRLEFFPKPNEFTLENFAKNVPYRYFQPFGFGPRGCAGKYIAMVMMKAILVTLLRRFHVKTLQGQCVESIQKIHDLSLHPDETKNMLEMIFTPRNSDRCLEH
SMILES,AC50,outcome
Clc1ccc(C2(Cn3cncn3)CC(Br)CO2)c(Cl)c1 (stereo not given),5.55 µM (active),–
Fc1ccc(C2(Cn3cncn3)OC2c2ccccc2Cl)cc1 (stereo not given),1.86 µM (active),–
O=C1C(Cl)=C(Cl)C(=O)c2ccccc21,7.68 µM (active),–
CC(=O)C=C(C)C,–,inactive
CCC[CH2][Sn]([Cl])([Cl])[Cl],–,inactive
OCc1ccco1,–,inactive
[O-][Cl+2]([O-])O,5.58 µM (active),–
Oc1cccc2cccnc12,–,inactive

# Biological target: human CYP2A6, CYP2A6 (gene 1548) (UniProt P11509)
# Test: NVS_ADME_hCYP2A6: NovaScreen (NVS) CYP450-related Enzyme Activity (ADME) Assay for human CYP2A6 (AID 2283099)
# Method in brief: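 Recombinant human CYP2A6 from insect cells was incubated with chemical for 0.5 h and activity read by fluorescence. Single-concentration duplicates at 10 uM preceded concentration-response testing to 20 uM, with activity referenced to acetonitrile.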
# Sequence of human CYP2A6, CYP2A6 (gene 1548) (P11509 whole entry, looked up): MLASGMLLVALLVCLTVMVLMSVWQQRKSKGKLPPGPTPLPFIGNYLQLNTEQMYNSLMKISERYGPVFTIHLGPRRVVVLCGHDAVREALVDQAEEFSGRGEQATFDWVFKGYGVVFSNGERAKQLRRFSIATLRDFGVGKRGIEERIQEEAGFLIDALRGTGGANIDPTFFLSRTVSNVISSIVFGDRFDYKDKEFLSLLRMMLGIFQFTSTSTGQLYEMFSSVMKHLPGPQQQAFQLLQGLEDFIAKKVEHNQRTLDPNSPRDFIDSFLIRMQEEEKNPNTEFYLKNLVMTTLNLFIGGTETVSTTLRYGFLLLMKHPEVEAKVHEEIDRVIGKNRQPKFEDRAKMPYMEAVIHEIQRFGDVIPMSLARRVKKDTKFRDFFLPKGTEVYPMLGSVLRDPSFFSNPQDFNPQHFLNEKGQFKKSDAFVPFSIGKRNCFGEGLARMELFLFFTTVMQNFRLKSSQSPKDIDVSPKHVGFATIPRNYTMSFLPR
row,SMILES,outcome
1,CCCCCCCCc1ccc(O)cc1,inactive
2,O=[N+]([O-])c1ccc(O)c([N+](=O)[O-])c1,inactive
3,CC(C)(C)c1cc(O)ccc1O,inactive

# Biological target: human CYP1A1, CYP1A1 (gene 1543) (UniProt P04798)
# Test: NVS_ADME_hCYP1A1: NovaScreen (NVS) CYP450-related Enzyme Activity (ADME) Assay for human CYP1A1 (AID 2283100)
# Method in brief: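 Compounds first went through duplicate single-concentration testing at 10 uM against purified CYP1A1. Those passing a threshold such as 30% inhibition entered singleton dose-response, highest concentration 20 uM. Signal was fluorescence measured after 1 hour.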
# Sequence of human CYP1A1, CYP1A1 (gene 1543) (P04798 whole entry, looked up): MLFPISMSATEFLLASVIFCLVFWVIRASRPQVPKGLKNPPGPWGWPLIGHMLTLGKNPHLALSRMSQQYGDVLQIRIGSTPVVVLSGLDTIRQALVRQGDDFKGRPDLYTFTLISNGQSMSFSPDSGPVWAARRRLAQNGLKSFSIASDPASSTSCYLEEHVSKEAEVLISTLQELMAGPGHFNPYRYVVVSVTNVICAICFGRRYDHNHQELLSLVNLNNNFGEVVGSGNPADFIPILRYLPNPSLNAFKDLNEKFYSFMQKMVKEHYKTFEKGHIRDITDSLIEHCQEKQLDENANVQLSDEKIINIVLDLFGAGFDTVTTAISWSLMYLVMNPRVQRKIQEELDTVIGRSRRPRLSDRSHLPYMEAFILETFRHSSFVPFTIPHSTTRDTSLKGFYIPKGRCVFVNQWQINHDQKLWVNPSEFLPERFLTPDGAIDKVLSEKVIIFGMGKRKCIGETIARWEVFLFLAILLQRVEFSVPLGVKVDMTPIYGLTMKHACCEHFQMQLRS
SMILES,outcome,AC50
Clc1ccc(C2(Cn3cncn3)CC(Br)CO2)c(Cl)c1 (stereo not given),inactive,–
CC1(C)CCC(Cc2ccc(Cl)cc2)C1(O)Cn1cncn1 (stereo not given),inactive,–
CC(=O)[O][Hg][c]1ccccc1,–,16 µM (active)
ClC1(Cl)C2(Cl)C3(Cl)C4(Cl)C(Cl)(Cl)C5(Cl)C3(Cl)C1(Cl)C5(Cl)C24Cl (stereo not given),inactive,–
